{
  "source": "the antibiotic and cytotoxicity screens of Wong et al. (2023)",
  "note": "Screen size: about 39,000 compounds; about 1,500 (3.8%) were called active. What follows is part of a selection rich in actives, with near analogues and random picks from the rest.",
  "data": [
    {"tested_on": "HSkMC (human skeletal muscle cells)", "assay": "cytotoxicity call (relative viability < 0.9)", "conditions": "10 µM", "values": [
      {"smiles": "NC(=O)CN1CC[C@@H](NC(=O)[C@@H]2CCCN2)C1=O", "cytotoxicity call": "inactive"},
      {"smiles": "CN1CCOCC12CCN(c1ncccn1)CC2", "cytotoxicity call": "inactive"},
      {"smiles": "C1CCN(C[C@H]2CO[C@]3(CNCCOC3)C2)C1", "cytotoxicity call": "inactive"},
      {"smiles": "C[N+](C)(C)CCCl", "cytotoxicity call": "inactive"},
      {"smiles": "NC1N[C@H]2CCCC[C@@H]2N1", "cytotoxicity call": "inactive"},
      {"smiles": "COc1ccc(C2(CN)CCCC2)cc1", "cytotoxicity call": "inactive"},
      {"smiles": "CC(C)Oc1ccc(CCN)cc1", "cytotoxicity call": "inactive"},
      {"smiles": "O=C1CCN(C(=O)C2CCC2)CC1", "cytotoxicity call": "inactive"},
      {"smiles": "COCC12CN(C=O)C3C4C(OC)C1C3(C(OC)CC2O)C1CC2(O)C(OC)C(O)C4(OC(C)=O)C1C2OC(=O)c1ccccc1", "note": "(stereo not given)", "cytotoxicity call": "inactive"},
      {"smiles": "Cc1cnc(C(=O)N2C[C@H]3CNC[C@H]3C2)cn1", "cytotoxicity call": "inactive"},
      {"smiles": "N[C@@H](c1ccccc1)[C@H](O)c1ccccc1", "cytotoxicity call": "inactive"},
      {"smiles": "N#Cc1c(Cl)c(Cl)c(Cl)c(C#N)c1Cl", "cytotoxicity call": "active"},
      {"smiles": "N#C[C@]1(O)CN2CCC1CC2", "cytotoxicity call": "inactive"},
      {"smiles": "CC12CCC(O)CC1CCC1C2CC(O)C2(C)C(C3=CC(=O)OC3)CCC12O", "note": "(stereo not given)", "cytotoxicity call": "active"},
      {"smiles": "Cc1nc(-c2ccc(-c3ccc(C(=O)N4CCc5cc6c(cc54)C4(CCN(C)CC4)CO6)cc3)c(C)c2)no1", "cytotoxicity call": "active"},
      {"smiles": "C=C(C)[C@@H]1CCC(C)=C[C@H]1c1c(OC)cc(C)cc1OC", "cytotoxicity call": "inactive"},
      {"smiles": "NSC(=S)N1CCCC1", "cytotoxicity call": "inactive"},
      {"smiles": "N#C[C@H](O[C@@H]1O[C@H](CO[C@@H]2O[C@H](CO)[C@@H](O)[C@H](O)[C@H]2O)[C@@H](O)[C@H](O)[C@H]1O)c1ccccc1", "cytotoxicity call": "inactive"},
      {"smiles": "COc1ccc(OC(=O)N(C)C[C@@H]2OCc3ccccc3-c3c(n(C)c4ccccc34)C(=O)N([C@@H](C)CO)C[C@H]2C)cc1", "cytotoxicity call": "inactive"},
      {"smiles": "COC(=O)[C@]1(Cc2ccccc2N=[N+]=[N-])N=C(c2ccc(OCCCO)cc2)O[C@@H]1c1ccccc1CN=[N+]=[N-]", "cytotoxicity call": "inactive"},
      {"smiles": "C[C@@H]1CC[C@@]2(OC1)O[C@H]1C[C@H]3[C@@H]4CC=C5C[C@@H](O[C@@H]6O[C@H](CO)[C@@H](O[C@@H]7O[C@@H](C)[C@H](O)[C@@H](O)[C@H]7O)[C@H](O)[C@H]6O[C@@H]6O[C@@H](C)[C@H](O)[C@@H](O)[C@H]6O)CC[C@]5(C)[C@H]4CC[C@]3(C)[C@H]1[C@@H]2C", "cytotoxicity call": "active"},
      {"smiles": "Cc1nnc(N2CCC[C@]3(CNCCO3)C2)o1", "cytotoxicity call": "inactive"},
      {"smiles": "CCn1cnc2c(Nc3cccc(Cl)c3)nc(N[C@@H]3CCCC[C@@H]3N)nc21", "cytotoxicity call": "active"},
      {"smiles": "CC(C)=CCC[C@]1(C)C=Cc2c(O)c3c(c(CC=C(C)C)c2O1)O[C@]12[C@H](C[C@@H]4C[C@H]1C(C)(C)O[C@]2(C/C=C(/C)C(=O)O)[C@@H]4O)C3=O", "cytotoxicity call": "inactive"},
      {"smiles": "O=[As]O[As]=O", "note": "(stereo not given)", "cytotoxicity call": "inactive"},
      {"smiles": "C[C@@H]1CC[C@@]2(OC1)O[C@H]1[C@@H](O)[C@H]3[C@H]4CC[C@H]5C[C@H](O[C@@H]6O[C@H](CO)[C@H](O[C@@H]7O[C@H](CO)[C@@H](O)[C@H](O[C@@H]8OC[C@@H](O)[C@H](O)[C@H]8O)[C@H]7O[C@@H]7O[C@H](CO)[C@H](O)[C@H](O[C@@H]8O[C@H](CO)[C@@H](O)[C@H](O)[C@H]8O)[C@H]7O)[C@H](O)[C@H]6O)[C@H](O)C[C@]5(C)[C@@H]4CC[C@]3(C)[C@H]1[C@@H]2C", "cytotoxicity call": "inactive"},
      {"smiles": "Oc1ccc(Cl)cc1Cc1cc(Cl)ccc1O", "cytotoxicity call": "inactive"},
      {"smiles": "N=C(N)N/N=C/c1ccc2c(c1)OCO2", "cytotoxicity call": "inactive"},
      {"smiles": "Cc1ccc(OC(=O)N(C)C[C@@H]2OCc3ccccc3-c3c(n(C)c4ccccc34)C(=O)N([C@@H](C)CO)C[C@H]2C)cc1", "cytotoxicity call": "inactive"},
      {"smiles": "CCCCSP(=O)(SCCCC)SCCCC", "cytotoxicity call": "inactive"},
      {"smiles": "COC(=O)[C@H]1CNC(=O)C1", "cytotoxicity call": "inactive"},
      {"smiles": "COC(=O)NC(=S)Nc1ccccc1NC(=S)NC(=O)OC", "cytotoxicity call": "active"},
      {"smiles": "COc1ccc(OC(=O)N(C)C[C@@H]2OCc3ccccc3-c3c(n(C)c4ccccc34)C(=O)N([C@H](C)CO)C[C@H]2C)cc1", "cytotoxicity call": "active"},
      {"smiles": "C[N+]1(C)CCCC(OC(=O)C(O)(c2ccccc2)c2ccccc2)C1.[Br-]", "note": "(stereo not given)", "cytotoxicity call": "inactive"},
      {"smiles": "CN[C@@H](C)Cc1cnccn1", "cytotoxicity call": "inactive"}
    ]}
  ]
}
